# Data as given in PubChem BioAssay (NCI).
# Compounds without any hit were thinned out: in the full panel of roughly 83,000, 20% have a hit.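 Cells were grown in 96-well plates and exposed to the test compound at a single concentration for 48 hours; results are reported as percent growth, with values below 10 considered active.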 Unmarked numbers belong to inactive results. Activity calls are given as the source filed them.
# Legend:
# Experiment in all cases: NCI-60 one-dose screen, 48 h (100 = growth as untreated, 0 = no growth, -100 = all killed)
# Settings in all cases: 10 µM unless noted
# NCI-H23 lung = tested on: NCI-H23 lung
# NCI-H226 lung = tested on: NCI-H226 lung
# NCI-H322M lung = tested on: NCI-H322M lung
# HOP-62 NSCLC = tested on: HOP-62 NSCLC
# NCI-H460 lung = tested on: NCI-H460 lung
# A549/ATCC NSCLC = tested on: A549/ATCC NSCLC
# 786-0 renal = tested on: 786-0 renal
# COLO 205 colon = tested on: COLO 205 colon
# DU-145 prostate = tested on: DU-145 prostate
# K-562 leukemia = tested on: K-562 leukemia
# MALME-3M melanoma = tested on: MALME-3M melanoma
# MDA-MB-231 breast = tested on: MDA-MB-231 breast
# RXF 393 renal = tested on: RXF 393 renal
# SF-268 CNS = tested on: SF-268 CNS
# SF-295 CNS = tested on: SF-295 CNS
# SF-539 CNS = tested on: SF-539 CNS
# UACC-257 melanoma = tested on: UACC-257 melanoma
# M14 melanoma = tested on: M14 melanoma
Structure (SMILES),growth (NCI-H23 lung),growth (NCI-H226 lung),growth (NCI-H322M lung),growth (HOP-62 NSCLC),growth (NCI-H460 lung),growth (A549/ATCC NSCLC),growth (786-0 renal),growth (COLO 205 colon),growth (DU-145 prostate),growth (K-562 leukemia),growth (MALME-3M melanoma),growth (MDA-MB-231 breast),growth (RXF 393 renal),growth (SF-268 CNS),growth (SF-295 CNS),growth (SF-539 CNS),growth (UACC-257 melanoma),growth (M14 melanoma)
[N-]=[N+]=Nc1ncc(-c2ccc(C(F)(F)F)cc2)c(NC2CCCCCC2)n1,38% [100 µM],60.3% [100 µM],47.6% [100 µM],69.9% [100 µM],18.4% [100 µM],23.6% [100 µM],38.1% [100 µM],36.3% [100 µM],37.1% [100 µM],8.78% [100 µM] (active),62.3% [100 µM],42.3% [100 µM],43.5% [100 µM],38% [100 µM],-19.7% [100 µM] (active),66.2% [100 µM],27.6% [100 µM],34.7% [100 µM]
COCn1c(C(=O)OC)cc2oc(/C=C3/SC(=S)N(N)C3=O)cc21,103%,115%,77.5%,122%,105%,105%,96.5%,110%,94.1%,63.7%,45.8%,110%,27.6%,73.1%,82.3%,90.3%,113%,–
O=C(N/N=C/c1coc2ccccc2c1=O)c1cc2oc(-c3ccccc3)cc2[nH]1,113%,114%,89.4%,95.9%,105%,105%,106%,94.3%,93.8%,82.6%,-5.98% (active),96.8%,82%,96.2%,103%,89.8%,118%,–
O=C1C(Br)=CC2C1C1C3CCC3C2(Br)C12OCCO2 (centres undefined),65.8%,59.6%,54.5%,47.2%,22.6%,33.2%,42.8%,38.9%,19.7%,15.8%,46%,51.7%,18.4%,25.6%,31.4%,14.5%,54%,44.4%
BrCCCOc1ccc(Oc2ccc(OCCCBr)cc2)cc1,109%,99.6%,123%,108%,105%,94.7%,88.9%,134%,116%,109%,117%,104%,80.8%,111%,116%,113%,90.4%,–
CCC(C)[C@H](NC(=O)Nc1cc(C(F)(F)F)cc(C(F)(F)F)c1)C(=O)N[C@@H](Cc1cn(C)cn1)C(=O)OC (some centres undefined),-83.2% [100 µM] (active),-50.6% [100 µM] (active),-96.8% [100 µM] (active),-99.2% [100 µM] (active),-64.5% [100 µM] (active),-76% [100 µM] (active),-88.4% [100 µM] (active),-83.9% [100 µM] (active),-96.4% [100 µM] (active),-68.3% [100 µM] (active),-86.5% [100 µM] (active),-96.3% [100 µM] (active),-86.6% [100 µM] (active),-87.9% [100 µM] (active),-93.3% [100 µM] (active),-96% [100 µM] (active),-97.5% [100 µM] (active),-89.7% [100 µM] (active)
O=C(Nc1ccc(-n2cc(-c3ccncc3)c(-c3ccc(Cl)c(O)c3)n2)cc1)c1ccc(Cl)c(C(F)(F)F)c1,-54.4% (active),89%,37.2%,-66.1% (active),-74.4% (active),-30.3% (active),-94.1% (active),-1.56% (active),26.4%,2.13% (active),-26.6% (active),-33.5% (active),-66.3% (active),28.6%,-63.4% (active),-32.4% (active),31.4%,-79.4% (active)
O=C(CCl)c1ccc2c(c1)CCCC2,105%,108%,94.3%,107%,107%,101%,90.6%,113%,110%,72.1%,80.8%,103%,99%,104%,70.2%,90.8%,98.1%,95.5%
COc1cccc(NC(=O)NCCNc2nccc(-c3c(-c4ccc(F)cc4)nc4sccn34)n2)c1,89.9%,85.9%,115%,99.4%,58.8%,54.4%,63%,69.3%,76.9%,71.4%,140%,79.4%,88.5%,84.2%,103%,102%,119%,92.6%
